{
  "source": "PubChem BioAssay (Tox21)",
  "note": "Inconclusive results are not listed. A call without a number means that no potency is given here. Values without a mark were called inactive. Calls of active or inactive are those of the source. Calls come from the whole dose curve; as a rule, active = well fitted curve in the direction sought with a large enough effect in the repeat runs; inconclusive = weak or mixed curves; inactive = no such curve, though single readings can be large; an effect the other way counts as inactive or inconclusive. Potency is the fitted concentration of half-maximal effect.",
  "data": [
    {"experiment": "qHTS RealTime-Glo MT Cell Viability Assay in HepG2 cells - 8 hour (AID 1224873); note: nearly all actives have a fitted effect of over 55% in size", "details": "RealTime-Glo luminescence; series mostly up to 76.8 µM", "procedure,_shortened": "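HepG2 cells mixed with RealTime-Glo MT reagents (NanoLuc plus cell-permeant prosubstrate) were seeded at 600 cells/well, incubated 5 h at 37 C/5% CO2, then pinned with compounds in DMSO; nonlytic luminescence tracked viability during 40 h treatment.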", "values": [
      {"smiles": "BrCCCCCCBr", "Potency": "inactive"},
      {"smiles": "Nc1cnn(-c2ccccc2)c(=O)c1Cl", "Potency": "inactive"},
      {"smiles": "O=[N+]([O-])c1cc(Cl)c(Cl)c(Cl)c1", "Potency": "inactive"},
      {"smiles": "Cc1cc(C)c(C(=O)P(=O)(C(=O)c2c(C)cc(C)cc2C)c2ccccc2)c(C)c1", "Potency": "inactive"},
      {"smiles": "CC(Oc1ccc(Oc2ncc(C(F)(F)F)cc2Cl)cc1)C(=O)O", "note": "(stereo not drawn)", "Potency": "inactive"},
      {"smiles": "Cc1coc2c1CCC(C)C2", "note": "(stereo not drawn)", "Potency": "inactive"},
      {"smiles": "CC(N)=S", "Potency": "inactive"},
      {"smiles": "CCN(CC)CCOC(=O)C(C)(c1ccccc1)c1ccccc1", "Potency": "inactive"},
      {"smiles": "O=C1c2ccccc2C(=O)c2ccccc21", "viability change, negative = cytotoxic": "0.64% [at 15.8 µM]"},
      {"smiles": "CCC(=O)C(CCN(C)C)(c1ccccc1)c1ccccc1", "Potency": "inactive"},
      {"smiles": "c1cc2c(c(N3CCNCC3)c1)OCCO2", "Potency": "inactive"},
      {"smiles": "CCCSC(=O)Cl", "Potency": "inactive"},
      {"smiles": "N#CC(CCc1ccc(Cl)cc1)(Cn1cncn1)c1ccccc1", "note": "(stereo not drawn)", "Potency": "38.9 µM (active)"},
      {"smiles": "CCOC(=O)NC(=S)Nc1ccccc1NC(=S)NC(=O)OCC", "Potency": "inactive"},
      {"smiles": "C(CCOCC1CO1)COCC1CO1", "note": "(stereo not drawn)", "Potency": "inactive"},
      {"smiles": "CCN(CC)C(=O)[C@@H]1C=C2c3cccc4[nH]cc(c34)C[C@H]2N(C)C1", "Potency": "inactive"},
      {"smiles": "NC(=S)C(N)=S", "Potency": "inactive"},
      {"smiles": "CC(CC(C#N)(c1ccccc1)c1ccccc1)N(C)C", "note": "(stereo not drawn)", "Potency": "inactive"},
      {"smiles": "CS(=O)(=O)c1cc(C(F)(F)F)ccc1C(=O)c1cnoc1C1CC1", "Potency": "inactive"},
      {"smiles": "C[C@]1(O)CC[C@H]2[C@@H]3CCC4=CC(=O)CC[C@]4(C)[C@@]3(F)[C@@H](O)C[C@@]21C", "Potency": "inactive"},
      {"smiles": "COc1cc2c(cc1OC)[C@@]13CCN4CC5=CCO[C@H]6CC(=O)N2[C@H]1[C@H]6[C@H]5C[C@H]43", "Potency": "inactive"},
      {"smiles": "CCN(CC)C(C)C(=O)c1ccccc1", "note": "(stereo not drawn)", "Potency": "inactive"},
      {"smiles": "O=NN1CCCCC1", "Potency": "inactive"},
      {"smiles": "CN(N=O)C(N)=O", "Potency": "inactive"}
    ]},
    {"experiment": "qHTS RealTime-Glo MT Cell Viability Assay in HEK293 cells - 40 hour (AID 1224874); note: nearly all actives have a fitted effect of over 50% in size", "details": "RealTime-Glo luminescence; max response: active compounds read low", "procedure,_shortened": "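HEK293 + NanoLuc + prosubstrate, 600 cells/well; 5 h, 37 C/5% CO2; compound 23 nL in DMSO by pintool; 37 C; luminescence read at 0, 8, 16, 24, 32 and 40 h time points.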", "units": {"max response": "%"}, "values": [
      {"smiles": "Fc1cc(Br)ccc1CBr", "max response": -0.0441},
      {"smiles": "Nc1cc2c3c(c1)C(c1ccccc1)=N[C@@H](NC(=O)c1cccnc1)C(=O)N3CC2", "max response": -6.57},
      {"smiles": "CCCSC(=O)N(CCC)CCC", "max response": 7.77},
      {"smiles": "CCCCC(=O)Cl", "max response": 5.77},
      {"smiles": "N#CC(CCc1ccc(Cl)cc1)(Cn1cncn1)c1ccccc1", "note": "(stereo not drawn)", "Potency": "17.4 µM (active)"},
      {"smiles": "ClC(Cl)Br", "max response": 8.21},
      {"smiles": "OC(c1ccccc1)(c1ccccc1)C1CCNCC1", "max response": -12.9},
      {"smiles": "CNC(=O)O/N=C(\\C)SC", "max response": 14.5},
      {"smiles": "N#CCBr", "max response": 6.36},
      {"smiles": "CCCCCCI", "max response": -0.352},
      {"smiles": "O=C(Oc1ccc(Br)cc1)N1CCN2CCC1CC2", "max response": -0.781},
      {"smiles": "CCCCCCBr", "max response": 13.7},
      {"smiles": "OCCSCSCCO", "max response": 10.4},
      {"smiles": "CCCCOC(=O)[C@@H](C)Oc1ccc(Oc2ccc(C#N)cc2F)cc1", "Potency": "38.7 µM (active)"}
    ]},
    {"experiment": "A CellTox Green Cytotoxicity Assay to monitor cytotoxicity in HEK293 cells - 24 hour (AID 1224875); note: nearly all actives have a fitted effect of over 45% in size", "details": "CellTox Green fluorescence; series mostly up to 76.8 µM", "procedure,_shortened": "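Tox21 screen in HEK293: membrane-impermeant cyanine dye fluoresces on binding dead-cell DNA; compound pinned 5 h post-seeding, plates held at 37 C, signal read repeatedly through 40 h.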", "values": [
      {"smiles": "BrCCCCCCBr", "Potency": "inactive"},
      {"smiles": "Nc1cnn(-c2ccccc2)c(=O)c1Cl", "Potency": "inactive"},
      {"smiles": "Fc1cc(Br)ccc1CBr", "Potency": "inactive"},
      {"smiles": "Nc1cc2c3c(c1)C(c1ccccc1)=N[C@@H](NC(=O)c1cccnc1)C(=O)N3CC2", "Potency": "inactive"},
      {"smiles": "O=[N+]([O-])c1cc(Cl)c(Cl)c(Cl)c1", "Potency": "21.7 µM (active)"},
      {"smiles": "CCCSC(=O)N(CCC)CCC", "Potency": "inactive"},
      {"smiles": "Cc1cc(C)c(C(=O)P(=O)(C(=O)c2c(C)cc(C)cc2C)c2ccccc2)c(C)c1", "Potency": "inactive"},
      {"smiles": "CC(Oc1ccc(Oc2ncc(C(F)(F)F)cc2Cl)cc1)C(=O)O", "note": "(stereo not drawn)", "Potency": "inactive"},
      {"smiles": "Cc1coc2c1CCC(C)C2", "note": "(stereo not drawn)", "Potency": "inactive"},
      {"smiles": "CC(N)=S", "Potency": "inactive"},
      {"smiles": "CCN(CC)CCOC(=O)C(C)(c1ccccc1)c1ccccc1", "Potency": "inactive"},
      {"smiles": "O=C1c2ccccc2C(=O)c2ccccc21", "activity change": "6.87% [at 15.8 µM, active compounds read high]"},
      {"smiles": "CCCCC(=O)Cl", "Potency": "inactive"},
      {"smiles": "CCC(=O)C(CCN(C)C)(c1ccccc1)c1ccccc1", "Potency": "inactive"},
      {"smiles": "c1cc2c(c(N3CCNCC3)c1)OCCO2", "Potency": "inactive"},
      {"smiles": "CCCSC(=O)Cl", "Potency": "inactive"},
      {"smiles": "CCOC(=O)NC(=S)Nc1ccccc1NC(=S)NC(=O)OCC", "Potency": "inactive"},
      {"smiles": "ClC(Cl)Br", "Potency": "inactive"},
      {"smiles": "C(CCOCC1CO1)COCC1CO1", "note": "(stereo not drawn)", "Potency": "inactive"},
      {"smiles": "OC(c1ccccc1)(c1ccccc1)C1CCNCC1", "Potency": "inactive"},
      {"smiles": "CCN(CC)C(=O)[C@@H]1C=C2c3cccc4[nH]cc(c34)C[C@H]2N(C)C1", "Potency": "inactive"},
      {"smiles": "NC(=S)C(N)=S", "Potency": "inactive"},
      {"smiles": "CNC(=O)O/N=C(\\C)SC", "Potency": "inactive"},
      {"smiles": "N#CCBr", "Potency": "inactive"},
      {"smiles": "CCCCCCI", "Potency": "inactive"},
      {"smiles": "CC(CC(C#N)(c1ccccc1)c1ccccc1)N(C)C", "note": "(stereo not drawn)", "Potency": "inactive"},
      {"smiles": "CS(=O)(=O)c1cc(C(F)(F)F)ccc1C(=O)c1cnoc1C1CC1", "Potency": "inactive"},
      {"smiles": "O=C(Oc1ccc(Br)cc1)N1CCN2CCC1CC2", "Potency": "inactive"},
      {"smiles": "COc1cc2c(cc1OC)[C@@]13CCN4CC5=CCO[C@H]6CC(=O)N2[C@H]1[C@H]6[C@H]5C[C@H]43", "Potency": "inactive"},
      {"smiles": "CCCCCCBr", "Potency": "inactive"},
      {"smiles": "CCN(CC)C(C)C(=O)c1ccccc1", "note": "(stereo not drawn)", "Potency": "inactive"},
      {"smiles": "O=NN1CCCCC1", "Potency": "inactive"},
      {"smiles": "CN(N=O)C(N)=O", "Potency": "inactive"},
      {"smiles": "OCCSCSCCO", "Potency": "inactive"},
      {"smiles": "CCCCOC(=O)[C@@H](C)Oc1ccc(Oc2ccc(C#N)cc2F)cc1", "Potency": "inactive"}
    ]}
  ]
}
